Compounds without any hit were thinned out: in the full panel of roughly 79,000, 15% have a hit. Active and inactive are the calls of the source. Cut-off read from the data, not from the text of the source: active = growth inhibition above about 70%; inactive = the rest.
Experiments:
[1] = NCI Yeast Anticancer Drug Screen. Data for the rad52 strain (AID 147);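 note: 0% = growth of vehicle-treated control cultures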; settings: S. cerevisiae rad52 mutant growth inhibition, active compounds read high
Summary of the method: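 Genetically altered yeast (DNA damage repair defect) treated with compound; inhibition calculated relative to vehicle.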

[2] = NCI Yeast Anticancer Drug Screen. Data for the wt1 strain (AID 149);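 note: 0% = growth of vehicle-treated wt1 cultures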; settings: S. cerevisiae wt1 strain (SPY 50644) growth inhibition, active compounds read high
Summary of the method: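 Readout: yeast growth inhibition, normalised to vehicle controls, in the wt1 strain exposed to test compounds.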

[3] = NCI Yeast Anticancer Drug Screen. Data for the rad50EPP+ strain (AID 151);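 note: 0% = growth of vehicle-treated control cultures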; settings: S. cerevisiae rad50 mutant strain, active compounds read high
Summary of the method: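 Strain rad50EPP+; compound exposure; % growth inhibition vs vehicle.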

[4] = NCI Yeast Anticancer Drug Screen. Data for the mgt1 strain (AID 153); settings: S. cerevisiae mgt1 mutant growth inhibition, active compounds read high
Summary of the method: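 Read-out: yeast growth inhibition vs vehicle control. Strain mgt1, drawn from a panel altered in DNA damage repair or cell cycle control.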

[5] = NCI Yeast Anticancer Drug Screen. Data for the rad50 strain (AID 155);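 note: 0% = growth of vehicle-only cultures of the same strain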; settings: S. cerevisiae rad50 strain growth inhibition, active compounds read high
Summary of the method: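 Compounds were tested on a yeast strain with an engineered DNA damage repair alteration; the reported value is growth inhibition normalised to vehicle treatment.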

[6] = NCI Yeast Anticancer Drug Screen. Data for the mec2-1 strain (AID 157); settings: S. cerevisiae mec2-1 strain, active compounds read high
Summary of the method: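 Cells of the genetically defined mec2-1 yeast strain are incubated with test compound. Inhibition of growth is calculated against vehicle-treated controls.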

[7] = NCI Yeast Anticancer Drug Screen. Data for the rad14 strain (AID 159);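 note: 0% = growth of vehicle-treated control cultures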; settings: S. cerevisiae rad14 strain growth inhibition, active compounds read high
Summary of the method: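 Compound-treated yeast with a defined DNA-repair lesion; growth inhibition normalised to vehicle-treated cultures.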

[8] = NCI Yeast Anticancer Drug Screen. Data for the sgs1 mgt1 strain (AID 161);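 note: 0% = growth of cultures given vehicle only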; settings: S. cerevisiae sgs1 mgt1 strain, active compounds read high
Summary of the method: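 Mutant yeast exposed to compound; growth scored against vehicle-only wells.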

[9] = NCI Yeast Anticancer Drug Screen. Data for the CLN2oe strain (AID 163);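 note: 0% = growth of vehicle-only control cultures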; settings: S. cerevisiae CLN2oe strain, active compounds read high
Summary of the method: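 Strain altered in cell-cycle control, incubated with compound; growth compared to solvent-treated controls.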

[10] = NCI Yeast Anticancer Drug Screen. Data for the cln2 rad14 strain (AID 165);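 note: 0% = growth equal to vehicle treated cultures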; settings: S. cerevisiae cln2 rad14 strain, active compounds read high
Summary of the method: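 The screen exposed genetically defined yeast (cln2 rad14) to test compounds and scored growth inhibition relative to vehicle-treated controls.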

[11] = NCI Yeast Anticancer Drug Screen. Data for the bub3 strain (AID 167); settings: S. cerevisiae bub3 mutant strain, active compounds read high
Summary of the method: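 Growth of a checkpoint-deficient yeast mutant is measured after compound exposure. Values represent inhibition relative to vehicle.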

[12] = NCI Yeast Anticancer Drug Screen. Data for the wt2 strain (AID 169);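 note: 0% = growth of vehicle-treated yeast cultures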; settings: S. cerevisiae wt2 strain growth inhibition, active compounds read high
Summary of the method: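 Steps: yeast strain treated with compound; growth recorded; inhibition calculated relative to cultures given vehicle alone.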

[13] = NCI Yeast Anticancer Drug Screen. Data for the mlh1 strain (AID 171);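 note: 0% = growth of vehicle-treated control cultures of the same strain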; settings: S. cerevisiae mlh1 strain growth inhibition, active compounds read high
Summary of the method: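 Yeast screen: mutant strain plus compound, growth scored against vehicle control wells.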

[14] = NCI Yeast Anticancer Drug Screen. Data for the sgs1 strain (AID 173);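 note: 0% = growth of vehicle-only control cultures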; settings: S. cerevisiae sgs1 mutant, active compounds read high
Summary of the method: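 Inhibition of yeast growth served as the measure. The mutant strain was treated with each compound, and growth was normalised to cultures receiving vehicle alone.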

[15] = NCI Yeast Anticancer Drug Screen. Data for the mlh1 rad18 strain (AID 175); settings: S. cerevisiae mlh1 rad18 strain growth inhibition, active compounds read high
Summary of the method: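 Compound-treated yeast growth, normalised to vehicle controls. Strain bears defined DNA repair mutations.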

[16] = NCI Yeast Anticancer Drug Screen. Data for the rad18 strain (AID 177); settings: S. cerevisiae rad18 mutant growth inhibition, active compounds read high
Summary of the method: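 Inhibition values reflect reduced yeast growth compared with vehicle-treated controls, using a strain engineered with a DNA damage repair defect.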

[17] = at 5.0 µM (retest, dose inferred, filed as 0.5)
[18] = at 50.0 µM (retest, dose inferred, filed as 5.0)

Measured: growth inhibition

Oc1ccc(Cl)cc1Cc1ccccc1
active: [1]; at 11.0 µM 70% | [1]; at 33.0 µM 98% | [1]; at 100.0 µM 98% | [2]; at 33.0 µM 99% | [2]; at 100.0 µM 99% | [3]; at 33.0 µM 95% | [3]; at 100.0 µM 97% | [4]; at 11.0 µM 85% | [4]; at 33.0 µM 98% | [4]; at 100.0 µM 99% | [5]; at 33.0 µM 98% | [5]; [18] 86% | [5]; at 50.0 µM 92% | [5]; at 100.0 µM 98% | [6]; at 11.0 µM 77% | [6]; at 33.0 µM 84% | [6]; [18] 83% | [6]; at 50.0 µM 93.7% | [6]; at 100.0 µM 99% | [7]; at 33.0 µM 99% | [7]; at 100.0 µM 99% | [8]; at 50.0 µM 94.4% | [9]; at 11.0 µM 71% | [9]; at 33.0 µM 99% | [9]; at 100.0 µM 99% | [10]; [18] 99% | [10]; at 50.0 µM 92.9% | [11]; at 11.0 µM 70% | [11]; at 33.0 µM 100% | [11]; [18] 99% | [11]; at 50.0 µM 92.5% | [11]; at 100.0 µM 100% | [12]; at 33.0 µM 98% | [12]; at 100.0 µM 98% | [13]; at 33.0 µM 99% | [13]; at 100.0 µM 99% | [14]; at 33.0 µM 98% | [14]; at 100.0 µM 99% | [15]; [18] 70% | [15]; at 50.0 µM 93% | [16]; at 33.0 µM 95% | [16]; at 100.0 µM 97%
inactive: [1]; at 1.2 µM -21% | [1]; at 3.7 µM 4% | [2]; at 1.2 µM -41% | [2]; at 3.7 µM -11% | [2]; at 11.0 µM 60% | [3]; at 1.2 µM -52% | [3]; at 3.7 µM -15% | [3]; at 11.0 µM 28% | [4]; at 1.2 µM 11% | [4]; at 3.7 µM -2% | [5]; at 1.2 µM -46% | [5]; at 3.7 µM -43% | [5]; [17] 58% | [5]; at 11.0 µM 54% | [6]; at 1.2 µM -40% | [6]; at 3.7 µM 5% | [6]; [17] 54% | [7]; at 1.2 µM -23% | [7]; at 3.7 µM -23% | [7]; at 11.0 µM 54% | [8]; [17] -5% | [8]; [18] 44% | [9]; at 1.2 µM -11% | [9]; at 3.7 µM -30% | [10]; [17] 41% | [11]; at 1.2 µM -52% | [11]; at 3.7 µM -18% | [11]; [17] 36% | [12]; at 1.2 µM -53% | [12]; at 3.7 µM -16% | [12]; at 11.0 µM 54% | [13]; at 1.2 µM 12% | [13]; at 3.7 µM -9% | [13]; at 11.0 µM 69% | [14]; at 1.2 µM -23% | [14]; at 3.7 µM -17% | [14]; at 11.0 µM 66% | [15]; [17] 29% | [16]; at 1.2 µM -71% | [16]; at 3.7 µM -30% | [16]; at 11.0 µM 54%

CC1=C[C@H]2O[C@@H]3C[C@H]4OC(=O)/C=C\C=C\C(C(C)O)OCC(O)C(C)CC(=O)OC[C@@]2(C[C@@H]1O)[C@]4(C)[C@@]31CO1 (stereo partly specified)
active: [1]; at 11.0 µM 91% | [1]; at 33.0 µM 97% | [1]; at 100.0 µM 97% | [2]; at 11.0 µM 93% | [2]; at 33.0 µM 98% | [2]; at 100.0 µM 98% | [4]; at 11.0 µM 92% | [4]; at 33.0 µM 97% | [4]; at 100.0 µM 97% | [5]; at 11.0 µM 92% | [5]; at 33.0 µM 97% | [5]; [18] 98% | [5]; at 50.0 µM 91.1% | [5]; at 100.0 µM 97% | [6]; at 11.0 µM 88% | [6]; at 33.0 µM 97% | [6]; [18] 98% | [6]; at 50.0 µM 92.2% | [6]; at 100.0 µM 97% | [7]; at 11.0 µM 93% | [7]; at 33.0 µM 97% | [7]; at 100.0 µM 97% | [8]; at 50.0 µM 92.2% | [9]; at 11.0 µM 91% | [9]; at 33.0 µM 97% | [10]; at 50.0 µM 91.4% | [11]; at 11.0 µM 89% | [11]; at 33.0 µM 97% | [11]; at 50.0 µM 90.8% | [11]; at 100.0 µM 97% | [12]; at 11.0 µM 78% | [12]; at 33.0 µM 98% | [12]; at 100.0 µM 98% | [13]; at 11.0 µM 89% | [13]; at 33.0 µM 97% | [13]; at 100.0 µM 97% | [14]; at 11.0 µM 82% | [14]; at 33.0 µM 94% | [14]; at 100.0 µM 96% | [15]; [18] 98% | [15]; at 50.0 µM 89.7% | [16]; at 11.0 µM 91% | [16]; at 33.0 µM 96% | [16]; at 100.0 µM 96%
inactive: [1]; at 1.2 µM -21% | [1]; at 3.7 µM 2% | [2]; at 1.2 µM -13% | [2]; at 3.7 µM 24% | [3]; at 1.2 µM -29% | [3]; at 3.7 µM -43% | [3]; at 11.0 µM -31% | [3]; at 33.0 µM -46% | [3]; at 100.0 µM -55% | [4]; at 1.2 µM -54% | [4]; at 3.7 µM -7% | [5]; at 1.2 µM -23% | [5]; at 3.7 µM 17% | [5]; [17] 41% | [6]; at 1.2 µM -60% | [6]; at 3.7 µM -3% | [6]; [17] 40% | [7]; at 1.2 µM -14% | [7]; at 3.7 µM 25% | [8]; [17] 7% | [8]; [18] 12% | [9]; at 1.2 µM 13% | [9]; at 3.7 µM 24% | [9]; at 100.0 µM 18% | [10]; [17] 18% | [10]; [18] -18% | [11]; at 1.2 µM -46% | [11]; at 3.7 µM 4% | [11]; [17] 4% | [11]; [18] -8% | [12]; at 1.2 µM -12% | [12]; at 3.7 µM 8% | [13]; at 1.2 µM -73% | [13]; at 3.7 µM 3% | [14]; at 1.2 µM -42% | [14]; at 3.7 µM -17% | [15]; [17] 68% | [16]; at 1.2 µM -64% | [16]; at 3.7 µM -15%

From PubChem BioAssay (NCI)
